Rows were chosen to be rich in hits. Some 7.3% of all compounds tested hit in one or more screens of this group.
FLuc counter = qHTS profiling assay for firefly luciferase inhibitor/activator using purifed enzyme and Km concentrations of substrates (counterscreen for miR-21 project); 360,000 tested, 6.9% active; AID 588342, 2011; purified FLuc, Km substrates, luminescence inhibition; Potency, µM (titrated, usually from 57.5 µM), hits mostly inhibitors; Luciferin 4-monooxygenase (Photinus pyralis), P08659; further: nearly all actives have a fitted effect of over 55% in size
Target sequence (P08659 whole entry, looked up): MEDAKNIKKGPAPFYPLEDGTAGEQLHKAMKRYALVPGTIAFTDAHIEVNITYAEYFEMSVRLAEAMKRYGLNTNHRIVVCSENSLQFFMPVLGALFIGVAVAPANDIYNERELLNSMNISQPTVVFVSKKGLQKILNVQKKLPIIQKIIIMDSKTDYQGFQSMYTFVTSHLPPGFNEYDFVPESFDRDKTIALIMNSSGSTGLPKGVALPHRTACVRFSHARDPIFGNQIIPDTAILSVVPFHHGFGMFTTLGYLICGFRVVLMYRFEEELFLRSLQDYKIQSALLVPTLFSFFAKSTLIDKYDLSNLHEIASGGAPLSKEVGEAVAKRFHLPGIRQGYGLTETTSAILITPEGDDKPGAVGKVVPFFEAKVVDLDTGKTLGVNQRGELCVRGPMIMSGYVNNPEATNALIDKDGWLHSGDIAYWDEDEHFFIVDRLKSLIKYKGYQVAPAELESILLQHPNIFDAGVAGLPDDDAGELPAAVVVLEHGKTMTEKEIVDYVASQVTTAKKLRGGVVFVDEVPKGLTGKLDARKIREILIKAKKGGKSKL
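Purified P. pyralis luciferase (10nM final) with 10uM D-luciferin and 10uM ATP (Km levels) in 50mM Tris acetate pH 7.5, 10mM Mg acetate, 0.01% Tween-20, 0.05% BSA; qHTS 6-point titration, ~60 µM downward; luminescence read.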
NPC1 promoter act = qHTS Assay for NPC1 Promoter Activators; Potency, µM (top dose mostly 9.22 µM), actives largely listed as activators; 320,000 tested, 2.4% active; AID 485313, 2010; Huh7 NPC1 promoter luciferase reporter, 24 h; further: nearly all actives have a fitted effect of over 60% in size
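NPC1 promoter–luciferase Huh7 cells; 24 h compound; luminescence.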
ELG1 genotoxic = qHTS screen for small molecules that induce genotoxicity in human embryonic kidney (HEK293T) cells expressing luciferase-tagged ELG1; HEK293T ELG1-luciferase reporter, luminescence, 16 h; Potency, µM (series often up to 46 µM), most hits filed as activators; 330,000 tested, 1.3% active; AID 504466, 2011; further: nearly all actives have a fitted effect of over 60% in size
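Quantitative HTS format in 1536-well plates. HEK293T ELG1-luciferase reporter cells receive test compound and are incubated 16 hr at 37 °C, 5% CO2; ONE-Glo added, 30 min room temperature, then luminescence read.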
Rab9 promoter act = qHTS Assay for Rab9 Promoter Activators; Huh7 Rab9 promoter-luciferase reporter, luminescence, 24 h; Potency, µM (series often up to 9.22 µM), most hits filed as activators; 320,000 tested, 2.8% active; AID 485297, 2010; further: nearly all actives have a fitted effect of over 60% in size
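Promoter activation is measured as luciferase luminescence in Huh7 cells stably transfected with a Rab9 promoter–luciferase construct, following 24 h compound exposure at 37 °C and 10 min reagent incubation at ambient temperature.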
Luc counter = Counterscreen for Luciferase (Kinase-Glo TM) Inhibition. Luciferin 4-monooxygenase (Photuris pensylvanica), Q27757. Kinase-Glo luciferase, ATP luminescence, 8 min. Potency, µM (top dose mostly 38.3 µM), actives largely listed as inhibitors. 200,000 tested, 0.28% active; further: nearly all actives have a fitted effect of over 60% in size
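Inhibition of Kinase-Glo luciferase light generation was assessed at 10 uM ATP in pH 7.2 imidazole buffer, with luminescence measured after eight minutes at ambient temperature.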
SMN2 splice up = qHTS Assay for Enhancers of SMN2 Splice Variant Expression | HEK293 SMN2-luciferase splicing reporter, luminescence, 30-36 h | Potency, µM (highest dose often 46.1 µM), hits mostly activators | 210,000 tested, 2.8% active; further: nearly all actives have a fitted effect of over 55% in size
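qHTS luciferase splicing reporter: luminescence rises when SMN2 exon 7 is included in transfected HEK293 cells. Compound exposure lasted 30-36 h at 37C, with 4.5 mM final sodium butyrate as control, followed by a ONE-Glo read.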
Hits are given with their value; - = inactive; ? = inconclusive; . = no result given; [ ] = dose if it differs, or a comment. The call rests on the fitted dose curve; in most records, active means well fitted curve in the direction sought with a large enough effect; inconclusive means small, poorly fitted or top-dose-only effect, or another doubt; inactive means no such curve, though single readings can be large; an effect the other way counts as inactive or inconclusive.

SMILES	FLuc counter	NPC1 promoter act	ELG1 genotoxic	Rab9 promoter act	Luc counter	SMN2 splice up
CN1c2ccsc2C(O)=C(C(=O)Nc2ccccc2)S1(=O)=O	15µM	-	-	-	-	-
CC(C)=NNc1nc2sc3c(c2c(=O)[nH]1)CC(C)(C)OC3	15µM	-	-	-	-	-
CCc1ccc(-n2nc(CO)c(C(=O)NCCCCc3ccccc3)n2)cc1	?	.	.	.	.	-
Cc1cc(C)nc(NC(=O)/C=C/c2ccc3c(c2)OCO3)c1	2.13µM	3.16µM	?	2.51µM	?	.
Nn1c(SCc2ccccc2F)nnc1-c1ccccn1	15µM	4µM	18µM	1.4µM	.	.
COc1ccc(/C=C2\CCc3c2nc2ccccc2c3C(=O)O)cc1OC	0.3µM	0.4µM	4.1µM	0.32µM	.	.
O=C(Sc1ccc(Cl)cc1)c1cccc(Cn2cc(C(F)(F)F)ccc2=O)c1	-	-	-	-	.	.
CC(NC(=O)c1ccc(F)cc1)c1nc2ccccc2[nH]1 (configuration not stated)	-	.	.	.	.	-
COc1cc(NC(=O)c2cccs2)c(OC)cc1NC(=O)c1ccco1	-	-	-	-	-	-
Cc1cccc(NC(=O)c2cc(NC(=O)C3CCCCC3C(=O)O)ccc2N2CCOCC2)c1 (configuration not stated)	21µM	-	-	-	.	.
COCc1cc(C)nc(SCc2nc3ccccc3c(=O)[nH]2)c1C#N	-	-	-	-	-	.
COc1ccc2[nH]c3c(Cl)ncnc3c2c1	-	-	-	-	.	.
Cc1nc2c(C(=O)N(C)Cc3ccccc3)c[nH]n2c(=O)c1Cc1ccc(Cl)cc1	?	.	.	.	.	-
CC(C)(C)c1csc(NC(=O)c2ccncc2)n1	?	-	-	-	-	-
O=C(Cn1nc(C(=O)O)c2ccccc2c1=O)c1c[nH]c2ccccc12	15µM	-	-	-	.	.
COc1cccc(-c2nc(CS(=O)(=O)CC(=O)NCCc3ccc(Cl)cc3)c(C)o2)c1	-	.	.	.	.	-
Cc1ccc(Nc2nnc(SC(C)C(=O)NCC3CCCO3)s2)cc1C (configuration not stated)	15µM	-	-	-	.	.
Cc1nc2ccc(-c3nc4cc(N)ccc4o3)cc2[nH]1	1.9µM	0.4µM	?	0.4µM	-	2.8µM
O=C(c1cc2cc(Br)ccc2o1)N1CCCC1	?	?	?	?	-	-
O=C(CSCc1ccccc1)N1CCN(c2ccccc2)CC1	23.9µM	?	?	?	-	12.6µM
Nc1cc(=O)[nH]c(SCC(=O)Nc2nc3ccc([N+](=O)[O-])cc3s2)n1	?	-	-	-	-	-
Cc1ccc(C)c(N2CCN(CCCNC(=O)C3COc4ccccc4C3)CC2)c1 (configuration not stated)	-	.	.	.	.	.
COc1cccc(/C=N/NC(=O)CN2CC(c3ccccc3)CC2=O)c1O (configuration not stated)	12µM	-	-	-	-	-
COc1cccc(Nc2nc(C)nc3c2oc2ccccc23)c1	?	-	-	-	.	.
COc1ccc(-c2coc3c(CN4CCOCC4)c(O)ccc3c2=O)cc1	-	-	-	-	.	.
SMILES	FLuc counter	NPC1 promoter act	ELG1 genotoxic	Rab9 promoter act	Luc counter	SMN2 splice up
O=C(O)c1cc(-c2ccc(Br)s2)nc2ccccc12	8.49µM	-	-	-	.	.
COc1ccc(-c2nc3ccc(C)cc3c(=O)o2)cc1OC	3.4µM	-	-	-	.	.
O=C(CSCc1ccccc1)N1CCN(c2ccc(F)cc2)CC1	-	-	-	-	-	-
CCCn1c(=O)c(C)cn2nc(N)nc12	.	-	.	-	-	.
CCOc1cc(/C=C/c2cc(C(=O)O)c3ccccc3n2)ccc1O	4.3µM	-	-	-	-	-
FC(F)(F)c1ccccc1-n1c(-c2cnccn2)n[nH]c1=S	17µM	-	?	-	.	.
CCn1ncc(/C=N\NC(=O)COc2ccccc2)c1C	-	-	-	-	-	-
O=C(COc1ccc2ccccc2c1)Nc1nccs1	0.6µM	0.5µM	?	0.35µM	-	.
COc1ccccc1CNC(=O)c1c2c(nc3ccccc13)C(=O)N(C1CCCCC1)C2	-	.	.	.	.	.
Cc1cc(CNC(=O)c2cc(COc3ccc(F)c(F)c3)on2)nn1C	?	2.82µM	?	1.26µM	.	.
Cc1ccc2oc(=O)c3cnn(CC(=O)N4CCN(c5ccccc5F)CC4)c3c2c1	-	.	.	.	.	-
Cc1nc2ccc(NC(=O)COc3ccccc3)cc2s1	?	-	-	-	-	-
S=c1nc(SCc2ccccc2)[nH]c2ccccc12	?	-	-	-	-	-
COc1ccc(N2CCN(C(=O)c3cc4c(=O)n(Cc5cccs5)ccc4nc3C)CC2)cc1	-	.	.	.	.	.
COc1cc(OC)c(NC(=O)NCCn2nnc3cc(S(=O)(=O)N(C)C)ccc32)cc1Cl	-	.	.	.	.	.
CCOc1ccccc1CN1CCc2nc(Nc3ccc4c(c3)OCCO4)ncc2C1	-	.	.	.	.	.
CCCCOc1ccc(S(=O)(=O)Nc2cccc(-c3ccc(N4CCOCC4)nn3)c2)cc1	13.5µM	.	.	.	.	.
COc1ccc(CCNC(=O)c2cc(=O)c3cc(C)c(C)cc3o2)cc1OC	-	.	.	.	.	-
O=C(Nc1nc2ccccc2[nH]1)C1CC1	?	-	-	-	-	10µM
Cc1noc(NS(=O)(=O)c2ccc(N/C=C\C(=O)c3ccccc3)cc2)c1C	?	-	-	-	-	-
Cc1sc(NC(=O)C2CCCCC2C(=O)O)c(C(N)=O)c1-c1ccccc1 (configuration not stated)	3.4µM	1.6µM	?	3.5µM	-	-
CC(=O)Nc1ccc(SCC(=O)c2cc(C)n(CC(F)(F)F)c2C)cc1	-	3.16µM	?	2.82µM	-	-
O=C(Nc1cccc(O)c1)c1cc(-c2ccccc2Cl)on1	0.38µM	?	?	-	.	.
O=C(O)c1ccc(CSc2nc3ccc(NC(=O)c4ccccc4C(=O)O)cc3s2)cc1	16.9µM	-	-	-	-	-
CCCc1nnc(NC(=O)CC(=O)Nc2ccccc2C(=O)O)s1	19µM	-	-	-	-	-
COc1cc(-c2nnc(SCCOc3ccc(Cl)cc3)o2)cc(OC)c1OC	-	.	.	.	.	.
